# Reference: PubChem BioAssay AID1159580 (chemical genetic matrix, 2015)
# Hit rate of the full screen: of about 5,500 compounds, about 2,000 (36%) were called active. Another 18% or so got no clear call; they are omitted. Some of the results follow. A number with no mark means an inactive call. No stated cut-off is given here; in the data, active means normalized growth mostly below about 0.91 (no sharp cut-off); inconclusive means no clear call, values can overlap the other calls; inactive means mostly above about 0.92.
# Assay: chemical genetic growth profiling, strain panel (AID 1159580);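 further: tested at 20 µM; growth read once vehicle control cultures reached saturation at 30 °C; 1 = growth at the plate median or of vehicle wells; lower values mean less growth of the strain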
# Details: growth OD
compound,measurement,setting,value
O=C1C=C2C(=CCOC2O)O1 (stereo unspecified),normalized growth,"S. cerevisiae deletion strains, locus YKL009W, strain mrt4, active compounds read low",0.714 (active)
same,normalized growth,"S. cerevisiae deletion strains, locus YKL068W, active compounds read low",0.904 (active)
same,normalized growth,"S. cerevisiae deletion strains, locus YKL085W, strain MDH1 (second series), active compounds read low",0.868 (active)
same,normalized growth,"S. cerevisiae deletion strains, locus YKL085W, strain MDH1, active compounds read low",0.868 (active)
same,normalized growth,"S. cerevisiae deletion strains, locus YKL160W, strain elf1, active compounds read low",0.736 (active)
same,normalized growth,"S. cerevisiae deletion strains, locus YKL190W, strain CNB1, active compounds read low",0.834 (active)
same,normalized growth,"S. cerevisiae deletion strains, locus YKR001C, strain vps1, active compounds read low",0.541 (active)
same,normalized growth,"S. cerevisiae deletion strains, locus YKR026C, strain gcn3, active compounds read low",0.795 (active)
same,normalized growth,"S. cerevisiae deletion strains, locus YKR091W, strain srl3, active compounds read low",0.885 (active)
same,normalized growth,"S. cerevisiae deletion strains, locus YLL001W, strain dnm1, active compounds read low",0.691 (active)
same,normalized growth,"S. cerevisiae deletion strains, locus YLL026W, active compounds read low",0.769 (active)
same,normalized growth,"S. cerevisiae deletion strains, locus YLL041C, strain sdh2, active compounds read low",0.84 (active)
same,normalized growth,"S. cerevisiae deletion strains, locus YLR027C, strain aat2, active compounds read low",0.727 (active)
same,normalized growth,"S. cerevisiae deletion strains, locus YLR039C, strain RIC1, active compounds read low",0.292 (active)
same,normalized growth,"S. cerevisiae deletion strains, locus YLR058C, strain SHM2, active compounds read low",0.927
same,normalized growth,"S. cerevisiae deletion strains, locus YLR102C, strain apc9, active compounds read low",0.96
same,normalized growth,"S. cerevisiae deletion strains, locus YLR113W, strain HOG1, active compounds read low",0.708 (active)
same,normalized growth,"S. cerevisiae deletion strains, locus YLR221C, strain rsa3, active compounds read low",0.716 (active)
same,normalized growth,"S. cerevisiae deletion strains, locus YLR258W, strain gsy2, active compounds read low",0.794 (active)
same,normalized growth,"S. cerevisiae deletion strains, locus YLR262C, strain YPT6 (second series), active compounds read low",0.337 (active)
same,normalized growth,"S. cerevisiae deletion strains, locus YLR262C, strain YPT6, active compounds read low",0.231 (active)
same,normalized growth,"S. cerevisiae deletion strains, locus YLR268W, strain sec22, active compounds read low",0.794 (active)
same,normalized growth,"S. cerevisiae deletion strains, locus YLR320W, strain mms22, active compounds read low",0.701 (active)
same,normalized growth,"S. cerevisiae deletion strains, locus YLR330W, strain CHS5, active compounds read low",0.87 (active)
same,normalized growth,"S. cerevisiae deletion strains, locus YLR342W, strain FKS1 (second series), active compounds read low",0.774 (active)
same,normalized growth,"S. cerevisiae deletion strains, locus YLR342W, strain FKS1, active compounds read low",0.72 (active)
same,normalized growth,"S. cerevisiae deletion strains, locus YLR357W, strain rsc2, active compounds read low",0.862
same,normalized growth,"S. cerevisiae deletion strains, locus YLR370C, strain arc18, active compounds read low",0.697 (active)
same,normalized growth,"S. cerevisiae deletion strains, locus YLR371W, strain rom2, active compounds read low",0.945
same,normalized growth,"S. cerevisiae deletion strains, locus YLR384C, strain iki3, active compounds read low",0.789 (active)
same,normalized growth,"S. cerevisiae deletion strains, locus YLR418C, strain cdc73, active compounds read low",0.62 (active)
same,normalized growth,"S. cerevisiae deletion strains, locus YML016C, strain PPZ1, active compounds read low",0.953
same,normalized growth,"S. cerevisiae deletion strains, locus YML032C, strain rad52, active compounds read low",0.92
same,normalized growth,"S. cerevisiae deletion strains, locus YML120C, strain ndi1, active compounds read low",0.76 (active)
same,normalized growth,"S. cerevisiae deletion strains, locus YML124C, strain tub3, active compounds read low",0.918 (active)
same,normalized growth,"S. cerevisiae deletion strains, locus YMR058W, strain fet3, active compounds read low",0.328 (active)
same,normalized growth,"S. cerevisiae deletion strains, locus YMR078C, strain ctf18, active compounds read low",0.989
same,normalized growth,"S. cerevisiae deletion strains, locus YMR125W, strain sto1, active compounds read low",0.729 (active)
same,normalized growth,"S. cerevisiae deletion strains, locus YMR129W, active compounds read low",0.836 (active)
same,normalized growth,"S. cerevisiae deletion strains, locus YMR205C, strain PFK2, active compounds read low",0.722 (active)
same,normalized growth,"S. cerevisiae deletion strains, locus YMR223W, strain ubp8, active compounds read low",0.801 (active)
same,normalized growth,"S. cerevisiae deletion strains, locus YMR231W, strain pep5, active compounds read low",0.0886 (active)
same,normalized growth,"S. cerevisiae deletion strains, locus YMR263W, strain SAP30, active compounds read low",0.852 (active)
same,normalized growth,"S. cerevisiae deletion strains, locus YMR307W, strain GAS1, active compounds read low",0.302 (active)
same,normalized growth,"S. cerevisiae deletion strains, locus YNL067W, strain RPL9B, active compounds read low",0.689 (active)
same,normalized growth,"S. cerevisiae deletion strains, locus YNL071W, strain lat1, active compounds read low",0.654 (active)
same,normalized growth,"S. cerevisiae deletion strains, locus YNL128W, strain TEP1, active compounds read low",0.798 (active)
same,normalized growth,"S. cerevisiae deletion strains, locus YNL153C, strain GIM3, active compounds read low",0.664 (active)
same,normalized growth,"S. cerevisiae deletion strains, locus YNL183C, strain NPR1, active compounds read low",0.825 (active)
same,normalized growth,"S. cerevisiae deletion strains, locus YNL209W, strain ssb2, active compounds read low",0.761 (active)
same,normalized growth,"S. cerevisiae deletion strains, locus YNL233W, strain BNI4, active compounds read low",0.81 (active)
same,normalized growth,"S. cerevisiae deletion strains, locus YNL248C, strain rpa49, active compounds read low",0.701 (active)
same,normalized growth,"S. cerevisiae deletion strains, locus YNL250W, strain rad50, active compounds read low",0.903
same,normalized growth,"S. cerevisiae deletion strains, locus YNL271C, strain bni1, active compounds read low",0.92
same,normalized growth,"S. cerevisiae deletion strains, locus YNL298W, strain CLA4, active compounds read low",0.842 (active)
same,normalized growth,"S. cerevisiae deletion strains, locus YNL307C, strain MCK1, active compounds read low",0.748 (active)
same,normalized growth,"S. cerevisiae deletion strains, locus YNL322C, strain KRE1 (second series), active compounds read low",0.911
same,normalized growth,"S. cerevisiae deletion strains, locus YNL322C, strain KRE1, active compounds read low",0.815 (active)
same,normalized growth,"S. cerevisiae deletion strains, locus YNR049C, strain mso1, active compounds read low",0.812 (active)
same,normalized growth,"S. cerevisiae deletion strains, locus YNR052C, strain pop2, active compounds read low",0.83 (active)
same,normalized growth,"S. cerevisiae deletion strains, locus YOL006C, strain TOP1, active compounds read low",0.632
same,normalized growth,"S. cerevisiae deletion strains, locus YOL012C, strain htz1",0.714
same,normalized growth,"S. cerevisiae deletion strains, locus YOL147C, strain pex11, active compounds read low",0.984
same,normalized growth,"S. cerevisiae deletion strains, locus YOR001W, strain rrp6, active compounds read low",0.638 (active)
same,normalized growth,"S. cerevisiae deletion strains, locus YOR061W, strain CKA2, active compounds read low",0.929
same,normalized growth,"S. cerevisiae deletion strains, locus YOR069W, strain VPS5, active compounds read low",0.862 (active)
same,normalized growth,"S. cerevisiae deletion strains, locus YOR070C, strain gyp1, active compounds read low",0.794 (active)
same,normalized growth,"S. cerevisiae deletion strains, locus YOR080W, strain dia2, active compounds read low",0.864 (active)
same,normalized growth,"S. cerevisiae deletion strains, locus YOR083W, strain WHI5, active compounds read low",0.662 (active)
same,normalized growth,"S. cerevisiae deletion strains, locus YOR106W, strain vam3, active compounds read low",0.522 (active)
same,normalized growth,"S. cerevisiae deletion strains, locus YOR136W, strain idh2, active compounds read low",0.896 (active)
same,normalized growth,"S. cerevisiae deletion strains, locus YOR144C, strain elg1, active compounds read low",0.966
same,normalized growth,"S. cerevisiae deletion strains, locus YOR184W, strain ser1, active compounds read low",0.719 (active)
same,normalized growth,"S. cerevisiae deletion strains, locus YOR231W, strain MKK1, active compounds read low",0.877
same,normalized growth,"S. cerevisiae deletion strains, locus YOR265W, strain rbl2, active compounds read low",0.792 (active)
same,normalized growth,"S. cerevisiae deletion strains, locus YOR270C, strain vph1, active compounds read low",0.506 (active)
same,normalized growth,"S. cerevisiae deletion strains, locus YOR290C, strain snf2, active compounds read low",0.86 (active)
same,normalized growth,"S. cerevisiae deletion strains, locus YOR316C, strain cot1, active compounds read low",0.951
same,normalized growth,"S. cerevisiae deletion strains, locus YPL051W, strain arl3, active compounds read low",0.607 (active)
same,normalized growth,"S. cerevisiae deletion strains, locus YPL055C, strain LGE1, active compounds read low",0.601 (active)
same,normalized growth,"S. cerevisiae deletion strains, locus YPL078C, strain atp4, active compounds read low",0.615 (active)
same,normalized growth,"S. cerevisiae deletion strains, locus YPL106C, strain sse1, active compounds read low",0.542 (active)
same,normalized growth,"S. cerevisiae deletion strains, locus YPL240C, strain hsp82, active compounds read low",0.852 (active)
same,normalized growth,"S. cerevisiae deletion strains, locus YPL241C, strain CIN2, active compounds read low",0.921 (active)
same,normalized growth,"S. cerevisiae deletion strains, locus YPL256C, strain CLN2, active compounds read low",0.809 (active)
same,normalized growth,"S. cerevisiae deletion strains, locus YPR119W, strain clb2, active compounds read low",0.965
same,normalized growth,"S. cerevisiae deletion strains, locus YPR141C, strain kar3, active compounds read low",0.898 (active)
same,normalized growth,"S. cerevisiae deletion strains, locus YPR163C, strain tif3, active compounds read low",0.823 (active)
same,normalized growth,"S. cerevisiae deletion strains, locus YPR167C, strain met16, active compounds read low",0.937
same,normalized growth,"S. cerevisiae deletion strains, strain wtn01, active compounds read low",0.76 (active)
same,normalized growth,"S. cerevisiae strains, strain wild type, active compounds read low",0.78 (active)
